# BoNT-A LC inh2 – BoNT/A light chain protease inhibitors, primary screen, biochemical, flow cytometry, MLPCN library; multiplex microsphere protease substrate cleavage; inhibition, % at 10 µM; 0.17% of 360,000 active; AID 588499, 2011; further: plate controls were buffer without enzyme for full effect and enzyme alone for no effect
# BoNT F protease – BoNT/F light chain protease inhibitors, primary screen, biochemical, flow cytometry, MLPCN library; inhibition, % at 10 µM; Multiplex microsphere protease cleavage assay; Botulinum neurotoxin type F light chain protease (Clostridium botulinum); AID 588497, 2011; 0.22% of 360,000 active; in the data active means inhibition above about 35%, passing the limit was not always enough; inconclusive means no clear call, values can overlap the other calls; further: plate controls were buffer without enzyme for full effect and enzyme alone for no effect
# GDH-TPI counter – GDH-TPI coupling enzyme inhibitors, primary screen, artefact control for M. tuberculosis FBA inhibitor project, biochemical, absorbance, full deck | AID 588335, 2011 | GDH-TPI coupled enzyme counterscreen, NADH absorbance | inhibition, % at 4.8 µM | 1.2% of 360,000 active; in the data active means inhibition above about 30%;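 further: 0% = DMSO wells and 100% = wells lacking the enzyme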
# Anthrax LF inh2 – Bacillus anthracis LF protease inhibitors, primary screen, biochemical, multiplex microsphere, MLPCN library | Lethal factor (Bacillus anthracis), P15917 | multiplex microsphere protease cleavage assay | inhibition, % at 10 µM | 0.12% of 360,000 active | AID 588501, 2011; further: plate controls were buffer without enzyme for full effect and enzyme alone for no effect
# Bead autofluor – counter-screen for toxin protease inhibitors: compound fluorescence | compound autofluorescence counterscreen, microsphere flow cytometry; stronger effect = higher value | fluorescence intensity (no concentration beside the values) | 3.1% of 360,000 active | AID 624483; in the data active means fluorescence intensity above about 16000; inconclusive means no clear call, values can overlap the other calls
# Mtb FBA inh – Mtb FBA enzyme inhibitors, primary screen, biochemical, fluorescence, strain H37Rv | Fructose-bisphosphate aldolase (Mycobacterium tuberculosis (strain ATCC 25618 / H37Rv)), … | purified M. tuberculosis FBA, fluorescence read-out | inhibition, % at 1 µM | 2.3% of 360,000 active; in the data active means inhibition above about 27%;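 further: 0% = vehicle and 100% = reference inhibitor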
# Target sequence (P9WQA3 whole entry, looked up): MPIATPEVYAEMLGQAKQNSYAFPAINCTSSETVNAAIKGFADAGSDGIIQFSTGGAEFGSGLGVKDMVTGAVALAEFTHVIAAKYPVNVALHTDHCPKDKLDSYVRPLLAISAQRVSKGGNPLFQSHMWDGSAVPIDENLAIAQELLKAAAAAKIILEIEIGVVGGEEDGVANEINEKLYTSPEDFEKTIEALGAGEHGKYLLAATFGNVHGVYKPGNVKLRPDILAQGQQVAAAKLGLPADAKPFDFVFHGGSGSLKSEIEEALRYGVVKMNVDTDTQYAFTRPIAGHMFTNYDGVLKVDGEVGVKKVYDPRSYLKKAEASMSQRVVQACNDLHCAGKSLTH
# Active calls of the source: *; ? = inconclusive; / = not tested or not shown; + = active, no number. The list is not random: actives were taken first. Their share in the collection is about 6.6%. Unless noted, no stated cut-off is given here; in the data, active means inhibition above about 30%; inconclusive means no clear call, values can overlap the other calls; inactive means below that.
SMILES,BoNT-A LC inh2,BoNT F protease,GDH-TPI counter,Anthrax LF inh2,Bead autofluor,Mtb FBA inh
Cc1nc([N+](=O)[O-])c(Sc2nc3ccccc3n2C)n1Cc1ccccc1,0,-5,14,-1,10110,2
COc1ccc(OCC(=O)N2CCC3(CC2)CC(=O)c2ccccc2O3)cc1,-2,-8,1,?,?,2
CCOc1ccc(-c2cc(C)[n+](CCN3CCOCC3)c(-c3ccc(OCC)cc3)c2)cc1,-1,-9,41*,-1,5903,19
O=C(Cc1c(Cl)cccc1Cl)Nc1cccnc1,-1,-3,-7,0,2281,0
COc1ccc(CNC(=O)C(c2ccc(C)o2)N(Cc2cccs2)C(=O)Cc2cccs2)cc1 (stereo not drawn),0,4,-8,0,3311,4
O=C(CSc1nnc(SCc2cccc3ccccc23)s1)Nc1ccc(C(=O)O)cc1,0,3,-2,0,4561,-1
COc1cc2ccccc2cc1C(=O)Nc1ccccc1N1CCCC1,0,-9,3,2,5845,+
COc1ccc(S(=O)(=O)Nc2ccccc2C(=O)N2CCOCC2)cc1F,2,2,-1,0,5166,2
CC1(C)CC(=O)C(C=NCC2CCNCC2)=C(O)C1,0,1,1,-11,4183,0
COc1cccc(-n2c(SCC#N)nnc2-c2cnccn2)c1,3,4,19,-8,15146,5
CSc1ccccc1NC(=O)Nc1ccccc1,?,-8,6,-2,25193*,-3
CCCCN(CC)CCCNC(=O)c1cn(CC(C)C)c(=O)c2c1c1ccccc1n2C,-2,2,7,4,5551,20
Cc1nc2c(C(=O)N3CCCC3)cnn2c(C)c1Cc1c(F)cccc1Cl,-1,-4,2,-5,23177*,6
N#Cc1c(-c2ccccc2)cc(-c2ccc3c(c2)OCO3)[nH]c1=O,4,0,10,0,4898,15
CC(C)CCn1c(CN2CCN(Cc3ccccc3)CC2)nc2c1c(=O)[nH]c(=O)n2C,-1,-1,9,-1,22665*,4
C=CCn1c(C(C)C)nc2ccccc21,0,-4,-1,-4,4406,-1
CC(=O)Nc1cccc(/C(C)=N/NC(=O)c2cccc(S(=O)(=O)N3CCCC3)c2)c1,0,-8,3,-4,4243,0
O=S(=O)(c1cnccc1N1CCN(CCO)CC1)N1CCCCC1,0,13,-7,-3,5826,-1
CCN(CCCNC(=O)COc1cc(=O)n(C)c2ccccc12)c1ccccc1,2,1,2,5,8949,3
O=C(O)c1ccc(-c2nc(-c3ccccc3)c(-c3ccccc3)[nH]2)cc1,0,-4,30,0,2389,+
COc1ccccc1CNC(=O)COC(=O)c1cnccn1,0,4,-4,-5,3196,0
CC(=O)Nn1cc2c(c1-c1ccccc1)c(=O)n(C)c(=O)n2C,-2,-7,-11,2,24616*,4
CS(=O)(=O)c1ccc2nc(NC(=O)c3ccc(Cl)cc3)sc2c1,0,6,24,-12,4304,6
CCc1ccc(NC(=O)N(C2CCCCC2)C(C)c2cccnc2)cc1 (stereo not drawn),-2,-2,-13,0,20168*,-4
COC(=O)Cc1ccc(NC(=O)c2ccc(NC(=O)c3ccco3)cc2)cc1,1,13,3,-4,4400,0
SMILES,BoNT-A LC inh2,BoNT F protease,GDH-TPI counter,Anthrax LF inh2,Bead autofluor,Mtb FBA inh
CCOC(=O)[C@]12CCCC=C1N(Cc1ccc3c(c1)OCO3)C(=O)[C@H](CC(=O)N1CCCCC1)C2,-1,-12,/,-2,6177,/
Cc1ccc(C(=O)N/N=C/c2cc(Br)ccc2O)cn1,0,7,17,-10,3622,4
CC(C)Cn1c(-c2cccs2)nc2nc3ccccc3nc21,1,6,19,-6,3216,+
NC1CCN(c2c(F)cc3c(=O)c(C(=O)O)cn(C4CC4)c3c2Cl)C1 (stereo not drawn),-1,-3,34*,-2,4331,3
Cc1sc(=NC(=O)c2ccco2)n(C)c1-c1ccccc1,0,-2,39*,0,9033,0
CCc1cc(=O)oc2c3c(cc(OCC(=O)NCc4ccncc4)c12)OC(C)(C)CC3,0,-9,16,-2,5090,+
O=C(N/N=C\C=C\c1ccc2c(c1)OCO2)C1COc2cc3ccccc3cc2O1 (stereo not drawn),0,3,49*,-2,3630,0
CCNC(=O)C(=O)NCC1CCCN1S(=O)(=O)c1cccs1 (stereo not drawn),-2,10,-4,2,5373,2
COc1cccc(C(=O)NCC(=O)N/N=C/c2ccc3c(c2)OCO3)c1,-1,-1,6,1,3998,-1
CCOC(=O)Cc1csc(NC(=O)CSc2nnc3ccccn23)n1,-1,-8,3,-2,2527,0
COc1ccc(CCNC(=O)c2ccc(CS(=O)(=O)c3ccc(Cl)cc3)o2)cc1OC,5,2,2,1,17952*,1
Cc1cccc(-c2nnc(-c3ccc(N)cc3)o2)c1,2,-9,28,-1,3820,16
O=C(OCc1cn([C@@H]2C[C@H](c3ccccc3)N(C(=O)C3CCCCC3)C[C@H]2O)nn1)c1ccccc1,0,2,14,1,3536,4
CN(C)c1nc(N)nc(CSc2nnnn2-c2ccc(F)cc2)n1,0,2,12,1,23095*,6
CCOC(=O)c1cccc(NC(=O)CSc2nnnn2C)c1,1,6,6,-2,5907,1
Cc1cc(C(=O)CSc2nnc(-c3ccccc3F)o2)c(C)n1Cc1cccs1,0,0,-16,-1,20558*,-6
CC1CCc2sc(C(=O)NCc3ccc(F)cc3)cc2C1 (stereo not drawn),?,-6,8,-5,24108*,0
CCOc1cc(C(=O)Nc2cccc3ncccc23)cc(OCC)c1OCC,1,-2,-6,-1,20303*,1
Cn1cccc1Cc1nnc(SCC(=O)N2CCN(c3ccccc3)CC2)n1-c1ccc(F)cc1,?,-3,9,-2,24052*,-3

# Screens: PubChem, several laboratories
